The source made the active and inactive calls.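 The calls were made as follows: active = compound whose NMR saturation transfer difference test with menin is positive, showing direct binding to the protein; inactive = the rest.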
The compounds below were run against Menin (Homo sapiens) (UniProt O00255) (assay: Confirmation of Inhibitors Targeting the Menin-MLL Interaction in MLL Related Leukemias: NMR spectroscopy to verify direct binding of compounds to menin). Settings: purified menin, NMR STD binding, 100 uM.
Sequence of Menin (Homo sapiens) (O00255 whole entry, looked up, the tested form may be a part): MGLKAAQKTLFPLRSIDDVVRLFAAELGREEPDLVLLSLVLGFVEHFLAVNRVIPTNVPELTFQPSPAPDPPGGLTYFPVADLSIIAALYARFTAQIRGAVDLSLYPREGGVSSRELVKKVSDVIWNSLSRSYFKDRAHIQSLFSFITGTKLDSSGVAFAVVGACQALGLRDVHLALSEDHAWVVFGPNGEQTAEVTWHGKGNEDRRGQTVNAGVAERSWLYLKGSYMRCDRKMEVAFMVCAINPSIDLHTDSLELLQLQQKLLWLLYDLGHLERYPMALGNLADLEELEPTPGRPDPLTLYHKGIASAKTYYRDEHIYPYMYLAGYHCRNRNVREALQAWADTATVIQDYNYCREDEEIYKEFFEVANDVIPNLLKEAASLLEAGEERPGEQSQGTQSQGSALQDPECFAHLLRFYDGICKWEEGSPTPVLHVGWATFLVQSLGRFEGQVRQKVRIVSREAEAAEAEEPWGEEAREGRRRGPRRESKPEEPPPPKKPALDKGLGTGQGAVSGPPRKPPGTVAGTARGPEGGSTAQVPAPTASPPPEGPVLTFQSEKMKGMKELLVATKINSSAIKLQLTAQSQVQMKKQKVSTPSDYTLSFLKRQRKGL
From the text: qHTS Assay for Inhibitors Targeting the Menin-MLL Interaction in MLL Related Leukemias NIH Chemical Genomics Center [NCGC] NIH Molecular Libraries Probe Centers Network [MLPCN] MLPCN Grant: MH084875-01A1 Assay Submitter (PI): Jolanta Grembecka, Tomasz Cierpicki, University of Virginia Translocations of the MLL (Mixed Lineage Leukemia) gene are frequently found in human leukemias affecting both children and adults. Fusion of MLL to one of more than 60 genes results in generation of oncogenic proteins upregulating Hox genes, which are vital to blood cell development. Patients harboring fusion of the MLL gene suffer from aggressive leukemias and respond poorly to available therapies. All of the oncogenic fusion proteins have a preserved N-terminal fragment of MLL that has been identified to interact with menin. It has been recently discovered that association with menin is critical to the leukemogenic activity of the MLL fusion oncoproteins. Selective targeting of the menin-MLL interaction could provide an attractive therapeutic approach to develop novel drugs for MLL-related leukemias. Small molecules blocking the menin-MLL interaction should reverse the oncogenic potential of MLL fusion proteins. We have developed and optimized a fluorescence polarization-based assay for the identification of Menin-MLL inhibitors. The assay was run employing two different MLL-derived peptides. The present assay uses a 12 amino acid peptide labeled with fluorescein at its N-terminus. This peptide consists of the menin high affinity binding motif from MLL and is potently bound by menin. Another peptide with a mutated sequence, labeled with Texas Red, was used in parallel as a less stringent screen for inhibitors. The present assay was developed to confirm hits from this primary screen, examining saturation transfer differences in NMR spectra upon incubation of the menin protein with compound.
The Menin protein, the MLL-wild type (w.t.) derived peptide (N-terminal 12 amino acids), the MLL-derived peptide labeled with Texas Red and the MLL-w.t. peptide labeled with Fluorescein were kindly supplied by laboratory of Dr. Jolanta Grembecka, University of Virginia. All protein and peptide solutions were stored in single use aliquots at -80C. The Buffer components for all assays were purchased from Sigma-Aldrich (St. Louis, MO) and Invitrogen (Carlsbad, CA). Assay Reagents: 1. Menin protein 2. MLL w.t. 3. NMR buffer: 50mM phosphate, 50mM NaCl, 1mM DTT, pH = 7.5 NMR protocol: 1. Prepare 450 uL of menin (2.5 uM) in complex with 100uM compound in NMR buffer and run STD (Saturation Transfer Difference) on NMR Bruker 600 MHz 2. Prepare 450 uL of menin (2.5 uM) in complex with 100 uM compound and 25uM of MLL w.t. in NMR buffer and run STD (Saturation Transfer Difference) on NMR Bruker 600 MHz

| Compound | outcome |
| --- | --- |
| CCc1cc2c(N3CCN(c4nnc(CC)s4)CC3)ncnc2s1 | inactive; negative |
| COC(=O)Cc1c(C)nc2nc(-c3ccc(OC)cc3)[nH]n2c1=O | inactive; negative |
| Cc1cc(N/N=C/c2ccc(O)cc2)c2cccc(C)c2n1 | inactive; negative |
| COc1ccc2[nH]c3c(C)c4ccncc4c(C)c3c2c1 | inactive; negative |
| Cc1cc2[nH]c3c(c[n+](C)c4ccccc34)c2cc1C | inactive; negative |
| O=C(CCC1CCCCC1)NCCN1C2=NC[C@H](Cc3ccc(O)cc3)N2C[C@H]1Cc1ccc(O)cc1 | active; positive |
| Oc1ccc(Nc2ncnc3c2oc2ccccc23)cc1 | inactive; negative |
| CCC(=O)Nc1ccc(-c2cc(-c3ccccc3)nc(-c3ccc(NC(=O)CC)cc3)n2)cc1 | inactive; negative |
| CCCC(c1nnnn1Cc1ccco1)N1CCN(C2CCCC2)CC1 (stereo not given) | active; positive |
| O=C1C(SCCO)=C(SCCO)C(=O)c2ccccc21 | inactive; negative |
| CC(c1ccccc1)c1nnc(NC(=O)Nc2ccccc2F)s1 (stereo not given) | inactive; negative |
| COc1cc(-c2ccc(-[n+]3nc(-c4ccccc4)nn3-c3ccc([N+](=O)[O-])cc3)c(OC)c2)ccc1-[n+]1nc(-c2ccccc2)nn1-c1ccc([N+](=O)[O-])cc1 | inactive; negative |
| Cc1ccc(-c2cc(C(=O)Nc3cc(C)ccc3O)no2)cc1 | inactive; negative |
| CCC(c1nnnn1Cc1ccc(F)cc1)N1CCN(C2CCCCC2)CC1 (stereo not given) | active; positive |
| N=C1c2ccccc2CN1c1ccc(N2CCOCC2)c(S(=O)(=O)Nc2ccc(Cl)cc2)c1 | inactive; negative |
| CCC[n+]1c2ccccc2cc2ccccc21 | inactive; negative |
| CCc1oc2ccccc2c1C(=O)c1cc(Br)c(O)c(Br)c1 | inactive; negative |
| CN(CCOc1ccc(Cl)cc1)CC(O)c1ccccc1 (stereo not given) | inactive; negative |
| O=C(Nc1nnc(-c2ccccc2SCc2ccccc2)s1)Nc1ccccc1F | inactive; negative |
| CCOc1cc(CNCCc2ccc(S(N)(=O)=O)cc2)ccc1OCc1ccccc1 | active; positive |

| Compound | outcome |
| --- | --- |
| N#Cc1ccc(OCC(O)CN2CCN(C(c3ccccc3)c3ccccc3)CC2)cc1 (stereo not given) | active; positive |
| CC(C)Sc1nc(N2CCOCC2)c2c3c(sc2n1)COC(C)(C)C3 | inactive; negative |
| COC(=O)[C@H](C)NC(=O)c1cc2c(cn1)[nH]c1ccccc12 | inactive; negative |
| O=C(CS)Nc1ccc2ccccc2c1 | inactive; negative |
| COc1ccccc1NS(=O)(=O)c1cc(NC(=O)Nc2cccc(C)c2)ccc1N1CCCCC1 | inactive; negative |
| CCCC(c1nnnn1Cc1cccs1)N1CCN(C2CCCC2)CC1 (stereo not given) | active; positive |
| O=C(C[N+]12CC[N+](CC(=O)c3ccc(F)cc3)(CC1)CC2)c1ccc(F)cc1 | active; positive |
| COc1ccccc1NS(=O)(=O)c1cc(N2Cc3ccccc3C2=N)ccc1N1CCOCC1 | inactive; negative |
| O=C(O)CSc1cc(NS(=O)(=O)c2ccc(Br)cc2)c2ccccc2c1O | inactive; negative |
| COc1ccc(S(=O)(=O)Nc2cc(SCC(=O)O)c(O)c3ccccc23)cc1 | inactive; negative |
| CNC[C@H](CC1CCCCC1)NC[C@H](Cc1ccccc1)NCCC12CC3CC(CC(C3)C1)C2 | inactive; negative |
| COc1ccccc1C(=O)Nc1ccnn1C1CCN(CC2CC=CCC2)CC1 (stereo not given) | active; positive |
| CN(C)c1ccc(C2CC(=O)C=C(Nc3ccccc3N)C2)cc1 (stereo not given) | inactive; negative |
| CN(C)C(CNc1ncnc2sc3c(c12)CCCCC3)c1ccco1 (stereo not given) | active; positive |
| CC(=O)NC1C(=O)N(CCN2CCOCC2)c2ccc(C)cc21 (stereo not given) | inactive; negative |
| COc1ccc(Cn2nnnc2C(c2ccc3ncccc3c2)N2CCN(C3CCCCC3)CC2)cc1 (stereo not given) | active; positive |
| NS(=O)(=O)c1ccc(NC(=O)c2ccc(-c3ccccc3)cc2)cc1 | inactive; negative |
| O=C(COC(=O)c1ccc(NS(=O)(=O)c2cccs2)cc1)Nc1nc2c(F)c(F)c(F)cc2s1 | inactive; negative |
| C[C@H](NC(=O)c1cc2c(cn1)[nH]c1ccccc12)C(=O)O | inactive; negative |
| NC(=NCCCCCCN=C(N)/N=C(\N)Nc1ccc(Cl)cc1)/N=C(\N)Nc1ccc(Cl)cc1 | inactive; negative |

Source: PubChem BioAssay AID2781 (National Center for Advancing Translational Sciences (NCATS), 2010)
